This is a sample that favours compounds with a hit; in the whole collection about 2.9% have one here.
EBNA-1 inhibitor – blocks EBNA-1 binding to DNA; EBNA-1 DNA binding, fluorescence polarization; inhibition, % at 14.8 µM; 300,000 tested, 0.34% active; AID 1950; in the data active means inhibition above about 28%
rCAG RNA binder – binds r(CAG) RNA repeats; r(CAG) RNA repeat, TO-PRO-1 dye displacement fluorescence; inhibition, % at 3 µM; 370,000 tested, 1.3% active;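 active means inhibition above the plate cutoff, the mean of all test compounds on that plate plus 3 SD, cut at about 35% in these data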;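 further: 0% = DMSO alone and 100% = 100 µM mitoxantrone as full dye displacement; higher means more dye released from RNA so lower well fluorescence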
ZTA DNA inh – ZTA (EBV) inhibition in EBNA-1 counter-screen; P03206; 320,000 tested, 0.15% active; inhibition, % at 11 µM; ZTA-DNA binding, fluorescence polarization; in the data active means inhibition above about 33%
Target sequence (P03206 whole entry, looked up): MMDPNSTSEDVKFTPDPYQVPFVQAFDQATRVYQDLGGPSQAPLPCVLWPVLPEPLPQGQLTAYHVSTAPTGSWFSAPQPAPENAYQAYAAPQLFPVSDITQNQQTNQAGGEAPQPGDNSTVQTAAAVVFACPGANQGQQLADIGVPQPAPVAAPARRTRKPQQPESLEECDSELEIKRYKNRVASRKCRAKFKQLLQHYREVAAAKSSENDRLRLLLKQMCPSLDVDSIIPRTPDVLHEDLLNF
PAFAH1B2 FP inh – PAFAH1B2 (human) inhibition | recombinant PAFAH1B2, FP-rhodamine activity probe, fluorescence polarization | AID 492953 | inhibition, % at 3.39 µM | 340,000 tested, 1.2% active;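 active means inhibition above the mean of all tested compounds plus 3 SD, cut at about 24% in these data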;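 further: 0% = enzyme with DMSO and 100% = wells lacking PAFAH1B2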
Target sequence (P68402 whole entry, looked up): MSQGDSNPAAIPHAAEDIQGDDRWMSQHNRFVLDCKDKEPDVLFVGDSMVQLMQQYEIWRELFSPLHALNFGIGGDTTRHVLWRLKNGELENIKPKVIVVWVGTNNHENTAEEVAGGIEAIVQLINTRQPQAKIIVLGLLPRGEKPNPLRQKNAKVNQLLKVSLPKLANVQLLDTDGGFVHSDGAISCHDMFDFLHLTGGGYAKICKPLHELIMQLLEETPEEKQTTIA
PAFAH2 inh – inhibitors of human PAFAH2; Q99487; recombinant PAFAH2, FP-rhodamine activity probe, fluorescence polarization; inhibition, % at 3.39 µM; 340,000 tested, 0.99% active; AID 492956;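 active means inhibition above the mean over all tested compounds plus 3 SD, cut at about 30% in these data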;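 further: inhibitors block probe labeling of enzyme so polarization drops; 0% = enzyme with DMSO and 100% = wells lacking PAFAH2 protein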
PAFAH1B3 FP inh – PAFAH1B3 (human) inhibition | Q15102 | recombinant PAFAH1B3, FP-rhodamine probe, fluorescence polarization | inhibition, % at 3.39 µM | 340,000 tested, 0.28% active | AID 492972;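 active means inhibition above the screen-wide average of all tested compounds plus 3 SD, cut at about 25% in these data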;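 further: 0% = enzyme with DMSO only and 100% = wells lacking PAFAH1B3 protein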
Starred values were filed as active, the others as inactive; i = inactive; · = not tested or not shown; + = active, no number.

SMILES	EBNA-1 inhibitor	rCAG RNA binder	ZTA DNA inh	PAFAH1B2 FP inh	PAFAH2 inh	PAFAH1B3 FP inh
Cc1ccnc(NC(=O)C2CCC(CNc3c(N4CCCC4)c(=O)c3=O)CC2)c1 (stereo unspecified)	4	1	8	5	-1	12
Cc1ccc(C)n1-c1ccc(C(=O)O)cc1	-8	·	50*	·	·	·
O=C(NNS(=O)(=O)c1ccc(F)cc1)c1cc(Cl)ccc1O	·	4	·	26*	8	9
COC(=O)[C@H](C(C)C)N(CCCc1cn(CC2CCCCC2)nn1)S(=O)(=O)c1ccc(F)cc1Br	·	1	·	·	·	·
CC1CCN(S(=O)(=O)c2ccc(N=NC3=C(O)CC(C)(C)CC3=O)cc2)CC1	-11	-1	7	45*	-7	3
COc1ccc(CN(C)C(=O)c2ccc(NS(=O)(=O)c3ccc4[nH]c(=O)[nH]c4c3)cc2)c(OC)c1OC	·	4	·	4	2	14
CC(C)CC1=C/C(=C/c2ccc(-c3ccccc3)o2)C(=O)O1	7	44*	6	0	27	2
O=C(OC12CCCN(C1)/C(=C/c1cccnc1)C2)c1ccccc1 (stereo unspecified)	·	2	·	·	·	·
O=C(COC(=O)c1c[nH]c2ccccc12)Nc1cccc(F)c1	·	4	1	-1	81*	9
COc1ccc(CN(CCN2CCOCC2)C(=O)c2cc(F)cc(F)c2)cc1OC	·	-1	·	·	·	·
O=C1CSC(=Nc2cccc([N+](=O)[O-])c2)N1	-1	-1	0	6	0	0
O=C(O)c1cc(S(=O)(=O)Nc2ccc3oc(=O)sc3c2)ccc1O	7	60*	2	·	·	·
CC(C)[C@H]1Cn2nncc2Cn2c3ccccc3c(=O)n21	·	7	·	·	·	·
CC(C)(C)c1ccc(C2=CC(c3ccccc3F)n3ncnc3N2)cc1 (stereo unspecified)	2	-5	-7	48*	1	16
O=C(NCC1OCCc2ccccc21)c1ccc(NC(=O)c2cccc(Br)c2)cc1 (stereo unspecified)	30*	2	-12	2	-12	-6
Cc1cccc(C(=O)NC2CC3CCC(C2)N3C)c1 (stereo unspecified)	·	1	·	5	0	7
CC1(C)CC2CC(C)(CN2S(=O)(=O)c2cccc(C(=O)OCC(N)=O)c2)C1 (stereo unspecified)	3	-4	-12	28*	3	2
COc1ccc(NC(=O)COC(=O)CCC2CCCCC2)cc1	·	-1	·	12	32*	4
O=[N+]([O-])c1ccc(-c2ccc(C=Nc3cccc4ccccc34)o2)cc1	-12	1	-2	0	1	6
N#Cc1ccc(NC(=O)COC(=O)c2cccc(S(=O)(=O)N3CCCC3)c2)cc1	·	3	·	·	·	·
CN(C)CC(=O)N[C@H]1C[C@@H]2O[C@@H](CO)CC[C@@H]2O[C@@H]1CCc1ccc(-c2ccc(F)cc2)cc1	·	-3	·	·	·	·
CCCCNC(=O)C(NC(=O)c1cnc(C)cn1)C(=O)c1ccccc1 (stereo unspecified)	·	0	·	·	·	·
COc1cc(CNc2ccc(N3CCCC3)cc2)cc(Cl)c1OC	111*	12	127*	7	-4	10
Cc1cc(C)nc(SCC(=O)N/N=C/c2cccn2-c2ccc(O)cc2)n1	-3	5	-3	28*	10	3
Cc1ccc(-c2nc3ccccc3nc2NN)cc1	-1	1	-4	2	3	0
SMILES	EBNA-1 inhibitor	rCAG RNA binder	ZTA DNA inh	PAFAH1B2 FP inh	PAFAH2 inh	PAFAH1B3 FP inh
Cc1cccc(NC(=O)NCCCN2CCN(c3ccc(F)cc3)CC2)c1	·	0	·	·	·	·
CCC(C(=O)c1ccc2ncccc2c1)c1ccccc1 (stereo unspecified)	2	3	-3	25*	10	10
CC1CCN(S(=O)(=O)c2ccc(NC(=O)c3ccco3)cc2)CC1	-13	0	12	27*	-11	9
Cc1ccc(N2CC(C(=O)Nc3nnc(SCC(N)=O)s3)CC2=O)cc1C (stereo unspecified)	-3	15	-4	3	2	0
CCOc1ccc(NC(=O)COC(=O)CC2CC3CCC2C3)cc1 (stereo unspecified)	·	-2	·	9	66*	8
Cc1ccccc1NC(=O)NCCc1ccc(Cl)cc1	2	-4	-1	29*	7	4
CC(C)n1nnnc1C1c2ccccc2C(=O)N1Cc1cccnc1 (stereo unspecified)	·	2	·	·	·	·
COc1ccc(OCC(=O)OCC(=O)NCC2CCCCC2)cc1	·	-1	-5	5	4	1
O=C(O)CN1C(=O)C2C3CC(C2C1=O)C1C(c2ccccc2)c2sc(=O)[nH]c2SC31 (stereo unspecified)	4	8	10	72*	-8	5
CCCSC1=N/C(=C\C=C\c2ccco2)C(=O)S1	-1	76*	5	9	45*	11
O=C(Nc1ccccc1Cl)ON=C1c2ccccc2-c2ccccc21	7	·	-16	3	-1	26*
CCCn1c(SCC(=O)Nc2ccc(F)c(Cl)c2)nc(O)cc1=O	·	13	·	-4	-2	-5
Cc1ccc(S(=O)(=O)Nc2ccc(S(=O)(=O)NCC3CCCO3)cc2)cc1 (stereo unspecified)	8	3	-4	43*	1	1
O=C(CCNC(=O)c1ccc(Cl)cc1)NCc1cccc(C(F)(F)F)c1	-10	-3	-28	25*	2	3
COc1cc(NC(=O)COC(=O)/C=C/c2ccc(O)c(OC)c2)cc(OC)c1	2	5	-9	-2	29	3
C=CCN1[C@H](Cc2ccccc2)COc2cccc(N3CCSCC3)c2S1(=O)=O	·	2	·	·	·	·
Cc1cc(=O)oc2c3c(cc(OCC(=O)NCC(=O)O)c12)OC(C)(C)CC3	2	4	-11	5	12	3
COC(=O)C1=C(C)N(Cc2cccc(C(F)(F)F)c2)C(=NCc2cc(OC)c(OC)c(OC)c2)NC1c1ccc(F)cc1 (stereo unspecified)	·	6	·	·	·	·
CCN(CC)CCn1nc2c3c(cccc3c1=O)-c1ccccc1-2	-3	3	-15	0	5	2
O=C1/C(=C/c2ccc(F)cc2)SC(=S)N1Nc1ncc(C(F)(F)F)cc1Cl	-10	4	-5	-4	2	-6
CC(=O)Nc1ccc(N2CCOCC2)c(S(=O)(=O)Nc2ccccc2Cl)c1	·	11	·	·	·	·
CN(C(=O)COC(=O)C1COc2ccccc2O1)C1(C#N)CCCCC1 (stereo unspecified)	·	0	-5	0	-2	-2
O=C(COC(=O)c1ccccc1Cl)NC1CCCCCC1	·	1	·	5	79*	6
CCc1nnc(NC(=O)c2cc(-c3ccccn3)nc3ccccc23)s1	10	2	18	10	-2	13
O=c1ccc2c(-c3ccccc3)c3ccc(O)cc3oc-2c1	0	i	6	47*	60*	39*
O=S(=O)(Nc1nc2ccccc2s1)c1ccc(Br)s1	-8	50*	-19	-4	11	0

Source: PubChem BioAssay (The Scripps Research Institute Molecular Screening Center)
